Screening results: PubChem BioAssay, National Center for Advancing Translational Sciences (NCATS)
D1 antag – Antagonist of Human D 1 Dopamine Receptor: qHTS | D(1A) dopamine receptor (Homo sapiens), P21728 | actives 3.2% (n = 360,000) | HEK293 TREx D1 cells, calcium flux, dopamine EC80; hits give low values | activity change, negative = inhibition, % at 10 µM; in the data active = activity change below about -30%
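After overnight tetracycline induction at 30 C, force-coupled D1 HEK293 cells took up a no-wash calcium dye at room temperature. Compounds were added and monitored 180 s, and the response to EC80 dopamine was then recorded.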
TRPV1 ag – HTS Assay for Compounds that Act as Agonists of the Vanilloid Receptor 1; Transient receptor potential cation channel subfamily V member 1 (Homo sapiens), Q8NER1; TRPV1-expressing cells, Fluo-8 calcium influx, agonist mode; activation, % at 8.33 µM; actives 0.19% (n = 320,000); AID 540275, 2011; in the data active = activation above about 80%; inconclusive = between about 30% and that limit
Target sequence (Q8NER1 whole entry, looked up): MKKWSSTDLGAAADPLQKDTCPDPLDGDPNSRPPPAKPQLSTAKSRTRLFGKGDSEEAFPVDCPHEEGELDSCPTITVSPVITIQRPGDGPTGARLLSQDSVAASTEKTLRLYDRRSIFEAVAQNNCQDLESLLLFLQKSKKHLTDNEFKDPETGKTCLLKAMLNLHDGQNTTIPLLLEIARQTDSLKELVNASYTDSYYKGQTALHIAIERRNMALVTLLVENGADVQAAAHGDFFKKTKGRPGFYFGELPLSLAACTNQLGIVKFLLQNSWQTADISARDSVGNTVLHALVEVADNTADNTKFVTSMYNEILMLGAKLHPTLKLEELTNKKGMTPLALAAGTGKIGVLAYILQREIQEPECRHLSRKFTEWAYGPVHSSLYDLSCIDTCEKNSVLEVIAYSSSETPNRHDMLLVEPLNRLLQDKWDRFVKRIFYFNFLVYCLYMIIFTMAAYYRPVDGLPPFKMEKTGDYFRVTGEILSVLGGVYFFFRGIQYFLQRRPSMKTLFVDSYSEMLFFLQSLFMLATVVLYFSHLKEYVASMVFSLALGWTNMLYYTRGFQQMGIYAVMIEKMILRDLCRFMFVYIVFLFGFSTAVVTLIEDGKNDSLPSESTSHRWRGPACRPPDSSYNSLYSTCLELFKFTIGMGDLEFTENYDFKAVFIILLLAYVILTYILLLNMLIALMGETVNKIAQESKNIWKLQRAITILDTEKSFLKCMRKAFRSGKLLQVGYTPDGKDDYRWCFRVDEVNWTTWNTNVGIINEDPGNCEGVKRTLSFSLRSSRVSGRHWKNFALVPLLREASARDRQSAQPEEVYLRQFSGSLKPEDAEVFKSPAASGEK
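TRPV1-expressing cells were cultured overnight at 35.5C and loaded with Fluo-8 calcium dye for 40 to 90 min at room temperature. After a 10 s baseline, compound was added and calcium influx was read kinetically for 3 min (ex 480/em 520 nm).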
TRPV1 PAM – HTS Assay for Compounds that Act as Potentiators of the Vanilloid Receptor 1; actives 0.02% (n = 320,000); TRPV1-expressing cells, Fluo-8 calcium influx, capsaicin EC20 potentiation; potentiation, % at 8.33 µM; Transient receptor potential cation channel subfamily V member 1 (Homo sapiens), Q8NER1; AID 540277, 2011; in the data active = potentiation above about 80%; inconclusive = between about 30% and that limit
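TRPV1-expressing cells were cultured overnight at 35.5C and loaded with Fluo-8 calcium dye for 40 to 90 min at room temperature. After a 10 s baseline, compound was added and calcium influx was read kinetically for 3 min (ex 480/em 520 nm).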
D1 PAM – Potentiators of Human D1 Dopamine Receptor: qHTS | D(1A) dopamine receptor (Homo sapiens), P21728 | HEK293 TREx D1 cells, calcium flux, dopamine EC20 potentiation | potentiation, % at 10 µM | actives 0.036% (n = 360,000); in the data active = potentiation above about 30%
D1 ag – Allosteric Agonists of the Human D1 Dopamine Receptor: qHTS; D(1A) dopamine receptor (Homo sapiens), P21728; HEK293 T-REx D1 cells, calcium flux, agonist mode; activation, % at 2 µM; actives 1% (n = 360,000); AID 504660, 2011; in the data active = activation above about 30%
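Tetracycline-induced HEK293 TREx D1 cells, force-coupled to calcium signalling, were dye-loaded with a no-wash calcium kit. Compound was pin-added after a 10 s baseline. Fluorescence was read kinetically at 1 cycle/s for 180 s, with calcium rises flagged as agonism.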
Large screens that a line does not name were inactive. A selection: hits, their analogues and other compounds. The true share with any hit is near 4.2%.

CN(C)Cc1cc(CCNC(=O)c2ccc(Cl)cc2)ccc1O	D1 antag -37
CCc1sc(Nc2cccc(C)c2)nc1-c1cc2cccc(OC)c2oc1=O	none (no result: TRPV1 ag, TRPV1 PAM)
NS(=O)(=O)c1ccc(NC(=O)COC(=O)C2(c3ccccc3F)CCCC2)cc1	D1 antag -34, TRPV1 ag inconclusive
O=[N+]([O-])c1ccc(CN2CCN(c3ccc(Cl)cc3)CC2)o1	D1 antag -32
CC(C)Sc1nc2ccc(Br)cc2[nH]1	D1 antag -32.8
COc1cc(OC)c2c(=O)cc(-c3ccccc3)oc2c1	none
COc1ccccc1CCN1CCCC(CN(C)C(=O)c2ccco2)C1 (stereo unspecified)	D1 antag -49.7
Cc1ccc(/C=N/NC(=O)Cn2cnc3ccccc32)cc1	D1 antag -43
CCOc1ccc(N(CC)S(=O)(=O)N2CCCC(C(=O)Nc3ccc(OC)c(Cl)c3)C2)cc1 (stereo unspecified)	none (no result: TRPV1 ag, TRPV1 PAM)
c1ccc(-c2csc(Nc3cccnc3)n2)nc1	D1 antag -31
COc1ccc(CNc2n[nH]c(-c3ccco3)n2)cc1OC	none (no result: TRPV1 ag, TRPV1 PAM)
CCOC(=O)C1=C(COC(=O)c2nc(Cl)ccc2Cl)NC(=O)NC1C (stereo unspecified)	none
O=Cc1c(NCc2ccc(Cl)cc2)c2ccccc2[nH]c1=O	D1 antag -36.8
COc1cccc(-c2ccc3c(N)c(C(=O)c4ccc(Cl)cc4)sc3n2)c1	D1 ag 97.6 (no result: TRPV1 ag, TRPV1 PAM)
O=C(Nc1ccc(F)cc1)c1ccc(Cn2nc(N3CCN(c4ccccc4)CC3)ccc2=O)o1	D1 antag -32 (no result: TRPV1 ag, TRPV1 PAM)
COc1cc(OC)cc(C(=O)NCC(=O)OCC(=O)/C=C2/N(C)c3ccccc3C2(C)C)c1	none
CC(C)Cn1c(=O)c2sccc2n2c(CCCC(=O)NCc3ccccc3Cl)nnc12	none (no result: TRPV1 ag, TRPV1 PAM)
COCCN1C(=O)/C(=C/c2ccc(N3CCCC3)cc2C)SC1=S	D1 ag 224
COc1ccc(-c2nc3sc(CCNC(=O)c4cc(OC)c(OC)c(OC)c4)c(C)n3n2)cc1	none (no result: D1 antag, TRPV1 ag, TRPV1 PAM)
CCOc1ccccc1CN1CCCC(CNS(=O)(=O)c2ccc(OC)cc2)C1 (stereo unspecified)	none
CCn1ncc(C2=NOC(C(=O)Nc3cccc(C(C)=O)c3)C2)c1C (stereo unspecified)	D1 antag -32
O=C(NCCc1ccc(Cl)cc1)C(=O)NCC(c1cccs1)S(=O)(=O)c1cccs1 (stereo unspecified)	none (no result: D1 antag, TRPV1 ag, TRPV1 PAM)
CCc1ccc(NC(=O)C2CCN(c3cc(C)nc4c(-c5ccc(Cl)cc5)c(C)nn34)CC2)cc1	none (no result: TRPV1 ag, TRPV1 PAM)
CCC(=O)c1ccc2ncccc2c1	D1 antag -30.4
Cc1ccc2c(c1)C(Cc1ccccc1F)C(=O)N2 (stereo unspecified)	D1 antag -46 (no result: TRPV1 ag, TRPV1 PAM)
Cc1ccc(C)c(N2CCN(C(=O)CCn3c(=O)[nH]c4ccccc4c3=O)CC2)c1	none (no result: TRPV1 ag, TRPV1 PAM)
CCOc1nc(NC(=O)NS(=O)(=O)Oc2cccc(F)c2)nc(-c2ccccc2)n1	none (no result: TRPV1 ag, TRPV1 PAM)
COc1cccc(C2CC(c3ccccc3)n3ncnc3N2)c1 (stereo unspecified)	none (no result: D1 PAM)
COc1ccccc1N(CC(=O)NCCSCc1ccccc1)S(=O)(=O)c1ccc(C)cc1	none
Brc1ccc2[nH]c3c(N4CCc5ccccc5C4)ncnc3c2c1	none (no result: D1 antag)
COc1cccc(NC(=O)c2cnc(SCC(=O)N3CCOCC3)n(C)c2=O)c1	none (no result: D1 antag, TRPV1 ag, TRPV1 PAM)
Cc1cccc(C)c1NC(=O)C(NS(=O)(=O)c1ccc2c(c1)CCC(=O)N2)c1ccccc1 (stereo unspecified)	none (no result: TRPV1 ag, TRPV1 PAM)
Cc1nc(-c2coc3cc(O)c(C)cc3c2=O)cs1	D1 antag -51
Cc1oc2c(c(C)cc3oc(=O)c(CC(=O)NCCc4ccccc4F)c(C)c32)c1C	none (no result: TRPV1 ag, TRPV1 PAM)
CCOc1ccc(S(=O)(=O)c2cn(Cc3ccc(C)cc3)c3ccc(OC)cc3c2=O)cc1	none (no result: TRPV1 ag, TRPV1 PAM)
COc1ccc(F)cc1C(=O)C1CCCN(Cc2cn(C)c3ccccc23)C1 (stereo unspecified)	none
CCS(=O)(=O)N1CCC2(CC1)OC(=O)C(C)=C2C(=O)NCc1ccccc1C	D1 antag -54 (no result: TRPV1 ag, TRPV1 PAM)
Cc1ccc(S(=O)(=O)NNC(=O)Nc2cccc(C)c2C)c(C)c1	none
O=C(O)C1C2CCC(O2)C1C(=O)Nc1ccc(Cl)cc1F (stereo unspecified)	none
CCCc1ccc(C#N)c(SC2CC(=O)N(c3ccc(OC)cc3)C2=O)n1 (stereo unspecified)	D1 antag -45
O=C(NCc1cccs1)C1CC(c2ccc(Cl)cc2)=NO1 (stereo unspecified)	D1 antag -33
O=C1CCCc2ccccc2N1Cc1ccccc1Cl	D1 antag -34.5
COc1cccc(NC(=O)CCC(=O)Nc2cccc(OC)c2)c1	D1 antag -31.5
CCOc1ccc(NC(=O)CSc2nnc3scc(-c4ccc(Cl)cc4)n23)cc1	none (no result: TRPV1 ag, TRPV1 PAM)
CCCCCCCCCCOC(=O)C[N+](C)(C)C/C=C(/C)Cl	D1 ag 55
Cc1cccc(-c2nnc(NC(=O)c3ccc(Cl)cc3)o2)c1	D1 ag 57
O=C(c1ccccc1)c1ccc(NCCCn2ccnc2)c([N+](=O)[O-])c1	D1 antag -35
COC(/C=C/Nc1ccc(Cl)cc1)=C(C#N)C#N	D1 antag -31
C#CCOCCOCCOCCNc1nc(N2CCN(C(=O)CCCCCCCCCCNC(=O)[C@H]([C@@H](C)CC)n3cc(CCCCCN)nn3)CC2)nc(N2CCN(C(=O)CCCCCCCCCCNC(=O)[C@H](CCCCN)n3cc(CCCC(=O)O)nn3)CC2)n1	D1 ag 35
Cc1cccc(C)c1NC(=O)N1CCN(c2nc3ccccc3s2)CC1	none
Cc1cccc2cc3c(N)c(C(=O)N4CCc5ccccc54)sc3nc12	TRPV1 PAM inconclusive, D1 ag 126
CCN(CC)c1ccc2cc(-c3nc(-c4ccccc4)no3)c(=O)oc2c1	D1 antag -34.3, D1 ag 316.8 (no result: TRPV1 ag, TRPV1 PAM)
CC(Oc1ccc(Cl)cc1Cl)C(=O)Nc1ccc(O)cc1 (stereo unspecified)	TRPV1 ag inconclusive
CCOC(=O)c1c(C)oc2c1c(C=NCCO)c(O)c1ccccc12	D1 antag -40.6
CC(C)(C)OC(=O)Cc1nnc(C(C(=O)OCc2ccccc2)c2ccccc2)o1 (stereo unspecified)	none (no result: TRPV1 ag, TRPV1 PAM)
Cc1cc(C(=O)NNC(=O)c2ccc(C(F)(F)F)cc2)no1	none
COc1ccc(NC(=O)c2ccc3c(c2)N(C)CCS3)cc1	TRPV1 ag 96.6
O=C1c2ccccc2C(Nc2ccccc2F)N1c1cccnc1 (stereo unspecified)	D1 antag -35 (no result: D1 PAM)
CC1CCN(CCOCCSc2ccc(Cl)cc2)CC1	D1 antag -44
Cc1ccc(Cn2ccnc2SCC(=O)Nc2nc3ccccc3s2)cc1	none (no result: TRPV1 ag, TRPV1 PAM)
O=C(Nc1cccnc1)c1ccc(C(=O)Nc2cccnc2)cc1	none
COc1ccc(NC(=O)Cn2c(=O)n(Cc3ccco3)c(=O)c3sc4ccccc4c32)cc1OC	none (no result: TRPV1 ag, TRPV1 PAM)
CN(C)CCCN(C(=O)c1ccco1)c1nc(-c2ccc(Cl)cc2)cs1	D1 antag -42, D1 ag 33
